Data taken from PubChem BioAssay (EPA / NIEHS).
Active and inactive are the calls of the source. How the source made its calls: active means hit-call score of the fitted dose curve at least 0.9, where 1 is the maximum; inactive means score below 0.9.

Test: ATG_TAL_CIS: Attagene CIS-FACTORIAL HepG2 Assay for human TAL Basal Promoter (AID 2282966)
Details: HepG2 Attagene cis-factorial TAL promoter reporter; actives raise or lower the signal
Protocol: ATG_CIS is a cell-based, multiplexed-readout assay that uses HepG2, a human liver cell line, with measurements taken at 24 hours after chemical dosing in a 24-well plate.ATG_TAL_CIS is one of 52 assay component(s) measured or calculated from the ATG_CIS assay. It is designed to make measurements of mRNA induction, a form of inducible reporter, as detected with fluorescence intensity signals by Reverse transcription polymerase chain reaction (RT-PCR) and Capillary electrophoresis technology.Data from the assay component ATG_TAL_CIS was analyzed into 1 assay endpoint. This assay endpoint, ATG_TAL_CIS, was analyzed with bidirectional fitting relative to DMSO as the negative control and baseline of activity. Using a type of inducible reporter, measures of mRNA for gain or loss-of-signal activity can be used to understand the background control at the transcription factor-level as they relate to the gene . Furthermore, this assay endpoint can be referred to as a secondary readout, because this assay has produced multiple assay endpoints where this one serves a background control function. To generalize the intended target to other relatable targets, this assay endpoint is annotated to the background measurement intended target family, where the subfamily is internal marker.
Human liver HepG2 cells are transiently transfected with multiple reporter transcription units (MRTUs) in 6-well plates using FuGene 6 reagent (Roche; 3 ml FuGene/1 mg DNA). The MRTU constructs are regulated by a cis-regulating element (promoter). […] A major difference between the CIS and TRANS system is that in CIS activities of endogenous TFs are measured, whereas the TRANS assay evaluates changes in activities of exogenous, chimeric NR-Gal4 proteins. […] At the end of 24 hour incubation, total RNA was isolated using TriZol reagent (Invitrogen). The isolated RNA is then reverse-transcribed using oligo(dT) primer and Mo-MLV reverse transcriptase (Invitrogen) with DNAse I (Ambion) treatment for 30 min. The one-tenth of the produced cDNA was amplified by PCR using Taq DNA polymerase (Invitrogen) and two reporter sequence-specific primers. The PCR products were fluorescently labeled by primer extension with 6-arboxyfluorescein (6-FAM) 5'-labeled reporter sequence-specific primer (2 min at 95 C, 20 s at 68 C and 10 min at 72 C) and these products were digested with 5U of HpaI (New England Biolabs) for 2h at 37 C. The fragments were purified using Qiaquick PCR columns (Qiagen), analyzed on an ABI 3130xL genetic analyzer (Applied Biosystems) with peak positions identified by using a set of X-rhodamine (ROX)-labeled MapMarker1000 molecular weight standards (BioVentures). The raw capillary electrophoresis data was processed using Attagraph software (Attagene).

Compound | outcome | AC50
CCC(C)NC(N)=O (stereo not given) | inactive | 
CC(C)(Oc1ccc(Cl)cc1)C(=O)O | inactive | 
COC(=O)c1ccccc1 | inactive | 
CO[Si](CCCNCCN)(OC)OC | inactive | 
CC(=O)c1nccs1 | inactive | 
CCCCCC[C@@H](O)C/C=C\CCCCCCCC(=O)O | inactive | 
COc1cccc(OC)c1C(=O)O | inactive | 
NC(=O)c1ccc([N+](=O)[O-])cc1Cl | inactive | 
CCC(=O)OCc1ccc(OC)cc1 | inactive | 
c1ccc2c(c1)Oc1ccccc1S2 | inactive | 
CCCC(=O)OC | inactive | 
NC(=O)c1ccc(N)cc1 | inactive | 
Cc1ccccc1S(=O)(=O)O | inactive | 
Oc1ccc(Oc2ccccc2)cc1 | inactive | 
CN(C)Cc1cc(C(C)(C)C)c(O)c(C(C)(C)C)c1 | inactive | 
CCCCCCCCCCCCCCCCCC[N+](C)(C)C |  | 39.2 µM (active)
O=C(OCc1ccccc1)c1ccccc1 | inactive | 
O=C1CCCCCCCCCCCCCC1 | inactive | 
CC/C=C\CC1=C(C)CCC1=O | inactive | 
Cc1ccccc1S(N)(=O)=O | inactive | 

Compound | outcome | AC50
Oc1ccc(Cl)cc1C1CCCC1 |  | 54.9 µM (active)
CNC(=C[N+](=O)[O-])NCCSCc1csc(CN(C)C)n1 | inactive | 
C=CCOC(=O)C(=C)C | inactive | 
CCCC(=O)OC/C=C(\C)CCC=C(C)C | inactive | 
Nc1ccc(S(=O)(=O)Nc2cnc3ccccc3n2)cc1 | inactive | 
O=C(O)Cc1c[nH]c2ccccc12 | inactive | 
Clc1ccc(Sc2cc(Cl)c(Cl)cc2Cl)cc1 | inactive | 
CCCCCCCCCCCCCC | inactive | 
CC/C=C/CCO | inactive | 
Oc1cccc2ccccc12 | inactive | 
OCCN(CCO)c1cccc(Cl)c1 | inactive | 
COc1ccccc1OCC(O)CO (stereo not given) | inactive | 
CC(=O)Nc1c(I)c(NC(C)=O)c(I)c(C(=O)O)c1I | inactive | 
CNC[C@H](O)[C@@H](O)[C@H](O)[C@H](O)CO | inactive | 
CCCN[C@H]1CCc2nc(N)sc2C1 | inactive | 
CC1=C(CC=O)C(C)(C)CCC1 | inactive | 
CC(C)=CCOC(=O)c1ccccc1 | inactive | 
CC[N+](CC)(CC(=O)Nc1c(C)cccc1C)Cc1ccccc1 | inactive | 
Clc1ccccn1 | inactive | 
CC1=NN(c2cc(Cl)c(S(=O)(=O)O)cc2Cl)C(=O)C1N=Nc1ccc(S(=O)(=O)O)cc1 (stereo not given) | inactive | 
